According to ChEMBL document CHEMBL4513216, “Probing the Open Global Health Chemical Diversity Library for Multistage-Active Starting Points for Next-Generation Antimalarials” (ACS Infect Dis, 2020):
The campaign covered roughly 69,000 compounds. About 8,600 (12%) showed an effect of 50% or more. This excerpt belongs to a sample that is enriched for strong results.

System: Plasmodium berghei
Assay: Screen against P. berghei liver stage (PbLuc), transformed with Luciferase, at 10uM
Type: functional, HepG2
Settings: tested at 10 uM

Compared with `CCN(CC)c1ncccc1CNCc1ccc(Cl)s1`, `CC(Cn1cccn1)NCc1csc(COc2ccc(F)cc2)n1` (stereo not drawn) is lower in INHIBITION: 49.4% for the first, 33.7% for the second.

Going from `Cc1ncsc1CN(Cc1ccccc1)Cc1ccncc1` to `CN(C)CC(C)(C)Cn1cnc(-c2ccccc2)c1-c1ccncc1`, the INHIBITION falls from 12.1% to -18.1%.

Compared with `CC(C(=O)Nc1ccc(Cl)cn1)n1ccc(C(F)(F)F)n1` (stereo not drawn), `CC(=O)N1CCC(c2cc(C(F)(F)F)nc3nccn23)CC1` is higher in INHIBITION: 42.4% for the first, 61.9% for the second.

Compared with `Cc1cccc2nc(C(=O)N3CCCC[C@]4(C)NC(=O)CC[C@H]34)cn12`, `CCc1cc(=O)n(CC(=O)N2CCCCC2)c(-c2cccc(F)c2)n1` is higher in INHIBITION: 22% for the first, 44.1% for the second.

Going from `O=C(NC1CC1)c1cc(C(F)(F)F)cc(C(=O)NC2CC2)n1` to `CC(=O)N1CCC(c2cc(C(F)(F)F)n3ccnc3n2)CC1`, the INHIBITION falls from 5.21% to -22.6%.

First: Cc1cc(CN(C)CC2CCCCC2)no1
Second: Cc1cc(CN(C)Cc2ncc(C(C)(C)C)o2)no1
The INHIBITION of the first is higher: 23.1% for the first, -30.5% for the second.

First: Cc1cc(CN(C)Cc2ncc(-c3cccs3)o2)no1
Second: Cc1cc(CN(C)Cc2ncc(-c3ccccc3)o2)no1
The INHIBITION of the first is lower: 1.84% for the first, 50.7% for the second.

First: Cc1cc(CN(C)CCC(O)c2ccccc2)no1 (stereo not drawn)
Second: Cc1cc(CN(C)CCN(C)c2ccccc2)no1
The INHIBITION of the first is lower: 30.3% for the first, 82.4% for the second.

Compared with `CC(C)c1nccn1CC(=O)Nc1ccnn1C(C)C(C)C` (stereo not drawn), `Cc1nccn1CCC1CCN(c2ncccn2)CC1` is higher in INHIBITION: -5.51% for the first, 48.5% for the second.

Compared with `COC(=O)c1cccc(C(=O)NCc2ccco2)n1`, `CN(C)C(=O)N1C[C@@H](C(=O)NCc2ccco2)C[C@H]2OCC[C@H]21` is lower in INHIBITION: 41.6% for the first, -28% for the second.

Compared with `CC(=O)Nc1ccc(S(=O)(=O)N2CCOC(Cn3ccnc3)C2)cc1` (stereo not drawn), `CCc1ccc(NC(=O)CCN2CC(n3nc(C)cc3C)C2)cc1` is higher in INHIBITION: -36.4% for the first, 52.6% for the second.

Compared with `Cc1cc(C)n(C2CN(CCC(=O)NC3CCCCC3)C2)n1`, `Cc1cc(C)n(C2CN(CCC(=O)NCCc3ccccc3)C2)n1` is higher in INHIBITION: 25.6% for the first, 36.3% for the second.

Going from `CS(=O)(=O)N[C@@H]1CN(C(=O)c2cc3ccccc3s2)C[C@H]1O` to `CSCCc1c(-c2ccccc2)ncn1[C@H]1C[C@@H](C(=O)O)N(C)C1`, the INHIBITION rises from -19.7% to 19.5%.

First: FC(F)(F)c1cc(C2CCN(c3cnccn3)CC2)n2ccnc2n1
Second: O=C(Cc1ccccc1)N1CCOC(c2nc(-c3ncccn3)no2)C1 (stereo not drawn)
The INHIBITION of the first is higher: -7.98% for the first, -20.2% for the second.

Going from `CN(C)C(=O)CN1CCc2onc(-c3ccccc3F)c2C1` to `CSCC(=O)N(C)Cc1noc(-c2ccccc2)n1`, the INHIBITION rises from -17.8% to 55.9%.

Compared with `Fc1cnc(N2C[C@H]3CN(Cc4cccc(F)c4)C[C@H]3C2)nc1`, `Fc1cccc(CN2C[C@@H]3CN(c4ncccn4)C[C@@H]3C2)c1` is lower in INHIBITION: 60% for the first, 28.5% for the second.

Going from `Cc1ccc(CN2C[C@@H]3CN(c4ncc(F)cn4)C[C@@H]3C2)cc1` to `Cc1ccc2nc(C3CCCN(Cc4ccccc4)C3)nc(O)c2c1` (stereo not drawn), the INHIBITION falls from 46.7% to 30.8%.

Compared with `CN(CCCc1cc(-c2ccc(F)cc2)n(C)n1)CC(N)=O`, `Cn1nc(C(=O)NCc2ccc(F)cc2)c2c1CCS(=O)(=O)C2` is higher in INHIBITION: -65.6% for the first, 21.7% for the second.

First: CN1CC[C@H](N(Cc2ccccc2)Cc2ccccc2)C[C@H](O)C1
Second: CN1CCC(N(CCc2ccccc2)C(=O)c2ccc(CO)cc2)CC1
The INHIBITION of the first is higher: 32.1% for the first, 25.2% for the second.

First: Cc1ccc(CN2CCO[C@@H]3C[C@@H](C(=O)NC(C)C)C[C@H]32)o1
Second: O=C([C@H]1CC[C@@H]2[C@@H](CCN2Cc2ccc(F)cc2)O1)N1CCCO1
The INHIBITION of the first is lower: -26.5% for the first, -11.6% for the second.

Going from `CSCCc1c(-c2ccccc2)ncn1CC(C)(C)N1CCOCC1` to `CSCCc1c(-c2ccccc2)ncn1CC(C)(C)N1CCCC1`, the INHIBITION falls from 69.3% to 26.7%.

Going from `CN(C)CC(C)(C)Cn1cnc(-c2ccccc2)c1-c1cccc(O)c1` to `CC(C)(Cn1cnc(-c2ccccc2)c1-c1ccco1)N1CCOCC1`, the INHIBITION rises from -39.3% to 51.7%.

First: CCc1cc(CN(C)C(=O)c2cc(=O)[nH]c(=O)[nH]2)on1
Second: CCc1nc(CN(C)C(=O)CSC)no1
The INHIBITION of the first is lower: -34.8% for the first, -4.96% for the second.

Going from `CCn1nc(C)c2ncnc(N3CCCC(C)C3)c21` (stereo not drawn) to `Cc1ccc(N2CCCC(N(C)c3nn4cc(C)nc4s3)C2)nn1` (stereo not drawn), the INHIBITION falls from 26.9% to -21.9%.

Compared with `CCN(CC1CCOC1)C(=O)c1ccc(N(C)C)cc1F` (stereo not drawn), `CCCC1(NC(=O)C(c2ccc(F)cc2)N(C)C)CC1` (stereo not drawn) is higher in INHIBITION: 13.8% for the first, 53.6% for the second.

Compared with `COc1ccc(C(NCc2cccc(O)c2)C2CC2)cc1` (stereo not drawn), `COc1ccc(CNC(=O)c2nn(C)c3c2CS(=O)(=O)CC3)cc1` is higher in INHIBITION: 3.84% for the first, 40% for the second.

First: COCC1CN(Cc2ccc3c(c2)OCO3)Cc2ncn(C)c21 (stereo not drawn)
Second: CCOCC1CN(Cc2ccc3c(c2)OCO3)Cc2ncn(C)c21 (stereo not drawn)
The INHIBITION of the first is higher: 38.2% for the first, 23.3% for the second.

Compared with `CC(C)COCC1CN(Cc2ccc3c(c2)OCO3)Cc2ncn(C)c21` (stereo not drawn), `Cn1cnc2c1C(COCC1CC1)CN(Cc1ccc3c(c1)OCO3)C2` (stereo not drawn) is higher in INHIBITION: 55.1% for the first, 63.5% for the second.

First: CC(C)COCC1CN(Cc2cnn(C)c2)Cc2ncn(C)c21 (stereo not drawn)
Second: CC(C)COCC1CN(Cc2ccoc2)Cc2ncn(C)c21 (stereo not drawn)
The INHIBITION of the first is higher: 28.3% for the first, 9.51% for the second.

Compared with `CC(C)Cn1c(=O)[nH]c2cn(-c3ccc(F)cc3)c(=O)n21`, `CN(C)C(C(=O)NC1(CO)CCCC1)c1ccc(F)cc1` (stereo not drawn) is higher in INHIBITION: 11.4% for the first, 31.3% for the second.

Compared with `Cc1cc(CN2CCC3(CC2)CC(Nc2ncccn2)CO3)nn1C` (stereo not drawn), `O=C1CC2(CCCC2)CC(=O)N1Cc1ncccn1` is higher in INHIBITION: -0.813% for the first, 29.4% for the second.

Going from `COCC1(NC(=O)C(c2ccc(F)cc2)N(C)C)CCCC1` (stereo not drawn) to `Cc1ccc2c(c1)C(N(C)C)CC21CCN(CCO)CC1` (stereo not drawn), the INHIBITION falls from 21.1% to -57.1%.

Going from `CCOc1ccc(CCCC(=O)N2CCC(c3nnn[nH]3)CC2)cc1C` to `Cc1ccsc1CN1CCC(n2cc(C(O)c3ccccc3)nn2)CC1` (stereo not drawn), the INHIBITION rises from 17.7% to 72.1%.

First: CC(C)CC(=O)N1CCCCC(NC(=O)CCc2cccnc2)C1 (stereo not drawn)
Second: COCC(=O)N1CCC2(CC1)CC(CC(=O)NC1CC1)c1ccccc12 (stereo not drawn)
The INHIBITION of the first is higher: 34.4% for the first, 25.6% for the second.

First: CCO[C@H]1CCN(S(=O)(=O)c2cn(C)cn2)[C@H]1Cc1ccccc1
Second: CN1CCC(N(CCc2ccccc2)C(=O)c2ccc(C#N)nc2)CC1
The INHIBITION of the first is lower: -55.5% for the first, 12.5% for the second.

Going from `C1CC(c2noc(C3CC3)n2)CN(Cc2noc(C3CC3)n2)C1` (stereo not drawn) to `c1cc(CN2CCCC(c3noc(C4CC4)n3)C2)no1` (stereo not drawn), the INHIBITION rises from 17.8% to 51.6%.

Compared with `Cc1cccn2cc(CN3CCCC(c4noc(C5CC5)n4)C3)nc12` (stereo not drawn), `Cc1cnnn1Cc1nnn2c1CN(Cc1ccccn1)CCC2` is higher in INHIBITION: -48.6% for the first, 42.6% for the second.

First: CCN(Cc1cnn(C)c1)C[C@H]1CC[C@@H](Cc2ccc(CO)cc2)O1
Second: CN1CCC(N(CCc2ccccc2)C(=O)c2ccc(C#N)cc2)CC1
The INHIBITION of the first is lower: -5.78% for the first, 53.1% for the second.

First: O=C(NCc1ccco1)[C@H]1C[C@@H]2CCN(c3nncs3)C[C@H]2O1
Second: Cc1ccc(CN2CCC(n3cc(C(O)c4ccccc4)nn3)CC2)o1 (stereo not drawn)
The INHIBITION of the first is lower: 13.5% for the first, 48.5% for the second.

First: CN(Cc1noc(-c2ccccc2)n1)C(=O)CSc1nnc(N)s1
Second: Cc1nc(N)sc1C(=O)N1Cc2ccccc2OC2(CCOCC2)C1
The INHIBITION of the first is lower: 18.9% for the first, 61.7% for the second.

Compared with `c1ccc(-c2cnc(CN3CCCC3Cn3cccn3)o2)cc1` (stereo not drawn), `OC(c1ccccc1)c1cn(C2CCN(Cc3nccs3)CC2)nn1` (stereo not drawn) is lower in INHIBITION: 40.9% for the first, 18.5% for the second.

Compared with `Cn1nc(C(=O)NCc2cccnc2)c2c1CCS(=O)(=O)C2`, `Cn1nc(C(=O)NCc2ccccn2)c2c1CCS(=O)(=O)C2` is lower in INHIBITION: 73.9% for the first, -45% for the second.

Compared with `Cn1nc(C(=O)NCc2cccs2)c2c1CCS(=O)(=O)C2`, `Cn1nc(C(=O)NCc2ccc(Cl)cc2)c2c1CCS(=O)(=O)C2` is higher in INHIBITION: 23.4% for the first, 53.2% for the second.

First: O=C(O)CSc1nc(-c2ccc3c(c2)CCC3)n[nH]1
Second: Cc1cnc(-c2nc(O)c3c(n2)CN(C(=O)C2CCCO2)CC3)cn1 (stereo not drawn)
The INHIBITION of the first is higher: 11.4% for the first, 9.05% for the second.

Going from `c1cnc(N2CCN(CCn3ccnc3-c3ccncc3)CC2)nc1` to `c1cnc(N2CCN(CCn3ccnc3-c3c[nH]cn3)CC2)nc1`, the INHIBITION falls from 50.5% to 14.5%.

First: O=C(c1ccncc1)N1Cc2ccccc2OC2(CCOCC2)C1
Second: Cc1ccc(C(=O)N2Cc3ccccc3OC3(CCOCC3)C2)cn1
The INHIBITION of the first is lower: 20.5% for the first, 52% for the second.

First: Cc1cnc(C(=O)N2Cc3ccccc3OC3(CCOCC3)C2)cn1
Second: Cc1cc(C(=O)N2Cc3ccccc3OC3(CCOCC3)C2)nc(N)n1
The INHIBITION of the first is lower: -6.92% for the first, 52.9% for the second.

Compared with `O=C(c1ccccn1)N1Cc2ccccc2OC2(CCOCC2)C1`, `O=C(c1ccc(O)nc1)N1Cc2ccccc2OC2(CCOCC2)C1` is lower in INHIBITION: 48.4% for the first, 25.6% for the second.

First: O=C(c1cncnc1)N1Cc2ccccc2OC2(CCOCC2)C1
Second: Nc1nonc1C(=O)N1Cc2ccccc2OC2(CCOCC2)C1
The INHIBITION of the first is lower: -33.4% for the first, 8.72% for the second.

First: O[C@H]1CN(Cc2ccc3c(c2)OCCO3)CC[C@@]12CCCO2
Second: O=C(CC1CCC2(CC1)CCN(Cc1ccncc1)CC2)N1CCCC1
The INHIBITION of the first is higher: 19.6% for the first, -15.2% for the second.

Compared with `CCN(Cc1ccoc1)C(=O)C1CCN(C(=O)OC(C)(C)C)C1` (stereo not drawn), `CC(C)CC(O)C1CCN(C(=O)c2coc(CN3CCOCC3)c2)CC1` (stereo not drawn) is higher in INHIBITION: -12.4% for the first, 16.7% for the second.

Going from `Cc1cc(C(=O)NC2=NCCS2)c(C)n1-c1ccccn1` to `CN(C)C1CC2(CCN(C(=O)c3csnn3)CC2)c2ccccc21` (stereo not drawn), the INHIBITION falls from 42.1% to -22.1%.

First: CC(CO)CN(Cc1ccccc1)Cc1c[nH]cn1 (stereo not drawn)
Second: CN(C)C1CC2(CCN(C(=O)NC3CC3)CC2)c2ccccc21 (stereo not drawn)
The INHIBITION of the first is lower: 9.55% for the first, 61.1% for the second.

First: CN(C)C1CC2(CCN(C(=O)C3(C#N)CC3)CC2)c2ccccc21 (stereo not drawn)
Second: O=C(NC1CC1)N1CCC2(CC1)CC(N1CCOCC1)c1ccccc12 (stereo not drawn)
The INHIBITION of the first is higher: 57.5% for the first, 43% for the second.
